tim23-1 inh – growth inhibitors of tim23-1 mutant yeast, primary screen, luminescence, uHTS | 330,000 compounds, 1.3% hits | inhibition, % at 20 µM | S. cerevisiae tim23-1 growth, BacTiter-Glo luminescence, 24 h | AID 463212, 2010;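 active = growth inhibition of the mutant yeast at or above 50%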;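 note: temperature-sensitive mutant grown at 25 °C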
Beta2AR agonist – beta2AR agonists driving receptor internalization, primary screen, cell-based, FAP fluorogen, flow cytometry | response, % (concentration not given with the values) | 340,000 compounds, 0.43% hits | Am2.2-beta2AR cells;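 active = response above a set limit, near 3 SD of response in nonfluorescent compounds, cut at about 42% in these data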
Target sequence (P07550 whole entry, looked up): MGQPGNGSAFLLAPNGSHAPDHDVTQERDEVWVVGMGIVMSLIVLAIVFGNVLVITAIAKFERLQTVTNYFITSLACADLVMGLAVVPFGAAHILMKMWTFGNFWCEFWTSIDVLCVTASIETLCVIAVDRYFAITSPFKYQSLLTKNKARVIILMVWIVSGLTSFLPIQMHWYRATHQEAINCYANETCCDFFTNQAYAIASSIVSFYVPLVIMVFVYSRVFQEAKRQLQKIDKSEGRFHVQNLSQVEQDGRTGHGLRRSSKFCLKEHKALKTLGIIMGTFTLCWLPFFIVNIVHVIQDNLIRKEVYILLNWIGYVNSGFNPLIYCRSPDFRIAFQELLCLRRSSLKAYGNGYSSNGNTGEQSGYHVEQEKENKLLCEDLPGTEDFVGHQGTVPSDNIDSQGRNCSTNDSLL
TIM10 inh – growth inhibitors of isogenic TIM10 control yeast, primary screen, counter-screen for tim10-1 yeast inhibitor project, luminescence, uHTS; S. cerevisiae TIM10 strain growth, BacTiter-Glo luminescence, 24 h; inhibition, % at 10 µM; 330,000 compounds, 1.4% hits;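 active = inhibition of 40% or more at the single tested concentration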;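 note: wild-type TIM10 isogenic control strain grown at permissive 25 °C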
tim10-1 inh – growth inhibitors of tim10-1 mutant yeast, primary screen, luminescence, uHTS; S. cerevisiae tim10-1 ts strain growth, BacTiter-Glo, 24 h; inhibition, % at 20 µM; 330,000 compounds, 2.2% hits;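 active = inhibition of at least 40%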;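 note: mutant grown at 25 °C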
PfHsp90 yeast 2 – growth inhibition of PfHsp90-expressing yeast, primary screen, antimalarial PfHsp90 inhibitor project, S. cerevisiae, BacTiter-Glo luminescence, single point, set 2. BacTiter-Glo ATP, 48 h; yeast lacking PDR1 and PDR3 efflux regulators. inhibition, % at 9.4 µM. 310,000 compounds, 0.32% hits. AID 504621, 2011;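 active = every replicate shows inhibition above about 80%, whatever the replicate mean, limit read from the data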
tim10-1 conf – growth inhibitors of tim10-1 mutant yeast, confirmation, single concentration, luminescence, S. cerevisiae; inhibition, % at 20 µM; shares compounds with tim10-1 inh; S. cerevisiae tim10-1 ts strain growth, BacTiter-Glo, 24 h; 7,400 compounds, 56% hits; AID 463213, 2010;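 active = inhibition of yeast growth at or above a set limit in either of two repeat tests at 20 µM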;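 note: tim10-1 mutant grown at permissive 25 °C to find synthetic lethal compounds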
A number is an active result; i = inactive; nt = no result given. The list is not random: actives were taken first. Their share in the collection is about 3.8%.

SMILES | tim23-1 inh | Beta2AR agonist | TIM10 inh | tim10-1 inh | PfHsp90 yeast 2 | tim10-1 conf
O=C(Nc1nnc(C2=COCCO2)o1)c1ccc(Cl)cc1 | i | i | i | 57 | i | 32
O=C1c2cccnc2C(Nc2ccc(Br)cc2)N1Cc1cccs1 (stereo not given) | i | i | i | 41 | nt | i
Nc1nc(N)c(C=Nc2ccc(Br)cc2)c(Nc2ccc(Br)cc2)n1 | i | i | i | 57 | i | 32
CCc1ccc2c(CN3CCN(S(=O)(=O)c4cccs4)CC3)cc(=O)oc2c1 | i | i | i | 41.3 | i | i
O=C(C[n+]1ccccc1)N/N=C/c1ccc(Cl)c(Cl)c1 | i | i | i | i | i | nt
O=C(/C=C/c1ccccc1F)c1cccc([N+](=O)[O-])c1 | i | i | i | 51.4 | i | 47.9
CC(C)(C)Nc1nc(SCC(=O)Nc2ccccc2)nc(N2CCOCC2)n1 | i | i | i | 46.2 | i | i
Cc1c(C(=N)C(C#N)C#N)c(=N)oc2c1ccc1ccccc12 | i | i | i | 41 | i | i
CC1CN(C(=S)Nc2ccccc2)C(C)CN1C=O (stereo not given) | nt | i | nt | nt | i | nt
Cc1ccccc1OCc1nc2ccccc2c(=O)n1/N=C/c1c[nH]c2ccccc12 | i | i | i | i | i | nt
CC(C)C[C@H](NC(=O)c1[nH]cnc1C(=O)N[C@@H](Cc1ccccc1)C(=O)OCc1ccccc1)C(=O)OCc1ccccc1 | i | i | i | i | i | nt
Nc1ccc(C(=O)Nc2ccccc2C(=O)O)cc1 | i | i | i | i | nt | nt
CCn1c(SCc2nc(-c3ccccc3)no2)nnc1-c1ccco1 | i | i | i | i | i | nt
O=C(CCCCCN1C(=O)[C@@H]2Cc3ccccc3CN2C1=O)Nc1cccc(F)c1 | i | i | i | 45 | i | i
Cc1ccc2cc(CN(CCN(C)C)C(=S)Nc3ccccc3)c(=O)[nH]c2c1C | i | i | i | 40.2 | nt | i
Cc1ccc(Nc2nc(N)nc(CN3CCN(c4ccccc4)CC3)n2)cc1Cl | i | i | i | 45 | i | i
O=C(OCc1ccccc1)N1C=CC2CC1c1c(Cl)cccc12 (stereo not given) | nt | i | nt | nt | i | nt
Cc1ccc(-n2c(-c3ccccc3)c[n+]3c2CCc2ccccc2-3)c(C)c1 | i | i | i | 43.3 | nt | i
CC(C)N(C(C)C)S(=O)(=O)c1ccc(N2CCc3ccccc3C2)nc1 | i | i | i | i | i | nt
CC(C)OC(=O)c1ccc2nc3ccccc3nc2c1 | i | i | i | 41 | i | i
O=[N+]([O-])c1cc(Cl)ccc1N1CCCC1 | i | i | i | i | i | nt
O=C(N/N=C/c1c(Nc2cccc(C(F)(F)F)c2)nc2ccccn2c1=O)c1ccccc1[N+](=O)[O-] | i | i | i | i | i | nt
Cc1ccc(C(=O)Nc2ccc(O)cc2C(=O)O)cc1 | i | i | i | i | i | nt
O=C(Nc1cccc(S(=O)(=O)NC2=NCCCCC2)c1)c1ccc(Cl)cc1 | i | i | i | i | i | nt
COc1ccccc1N(C)S(=O)(=O)c1ccc(C(=O)Nc2cc(OC)c(OC)c(OC)c2)cc1 | nt | i | nt | nt | nt | nt
SMILES | tim23-1 inh | Beta2AR agonist | TIM10 inh | tim10-1 inh | PfHsp90 yeast 2 | tim10-1 conf
Nc1cccc2c1C(=O)N(C(=O)c1ccco1)C2=O | i | i | i | i | i | nt
Cc1ccccc1-c1nc(CN2CCN(C(=O)c3ccco3)CC2)c(C)o1 | i | i | i | i | i | nt
COc1ccccc1NC(=O)C(C)N(C)Cc1ccc(Cl)s1 (stereo not given) | i | i | i | i | i | nt
Cc1noc2ncnc(N3CCCC3)c12 | i | i | i | i | i | nt
COc1ccccc1C(=O)NC(=O)Nc1c(C)cc(C)cc1C | i | i | i | 42 | i | 40
CS/C(=N\S(=O)(=O)c1cccs1)Nc1ccc(Cl)cc1 | i | i | i | i | i | nt
Cn1c(-c2ccccc2O)cc2ccccc21 | i | i | i | 48 | i | 29
Cc1cccc(CNC(=O)C2CCC(=O)N(CCc3cccc(F)c3)C2)n1 (stereo not given) | i | i | i | i | i | nt

Source: PubChem BioAssay
